The text below walks through data of PMC7819943, “Rice protein-binding microarrays: a tool to detect cis-acting elements near promoter regions in rice”.

In all, about 39,000 sequences were measured (“fluorescence intensity (a.u.)”: median about 4,300, highest 2% from about 39,000 on). The sample as a whole holds a higher share of the highest values than the screen did.

The target in this experiment is T1, OsSMF1 (Oryza sativa, UniProt Q6ZLB0 1-436).
T1 sequence: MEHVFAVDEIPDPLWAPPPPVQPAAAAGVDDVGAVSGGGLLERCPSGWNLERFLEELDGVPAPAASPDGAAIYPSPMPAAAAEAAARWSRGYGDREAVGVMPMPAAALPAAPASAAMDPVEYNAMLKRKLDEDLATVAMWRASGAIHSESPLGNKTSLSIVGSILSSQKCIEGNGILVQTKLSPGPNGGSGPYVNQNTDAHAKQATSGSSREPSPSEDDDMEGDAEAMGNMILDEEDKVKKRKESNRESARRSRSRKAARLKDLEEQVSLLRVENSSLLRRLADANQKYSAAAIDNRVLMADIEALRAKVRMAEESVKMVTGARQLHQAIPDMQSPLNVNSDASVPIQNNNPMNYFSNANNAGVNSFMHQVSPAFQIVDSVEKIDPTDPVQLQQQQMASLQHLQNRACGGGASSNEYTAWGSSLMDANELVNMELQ
Nature of the experiment: protein-binding microarray (RPBM); PBS, 2% BSA, 51.3 ng/ul salmon testes DNA, 50 uM zinc acetate, 200 nM TF, 25 C, 1 h; high values mean tight binding. The following applies: protein: recombinant; tags: N-terminal polyhistidine and DsRed monomer fusion (pET32a); chain copies: 2; label: CyDye5-dUTP incorporated in the synthesized complementary strand; 3' TTTTT single-stranded linker to array surface; dsDNA, one strand shown. The procedure, abridged: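 Ni–NTA purification followed expression in E. coli BL21-CodonPlus of transcription factors fused N-terminally to a polyhistidine tag and DsRed. At 200 nM in PBS with 2% BSA, salmon testes DNA and 50 µM zinc acetate, the protein was incubated for 1 h at 25 °C with a custom Agilent array that had been primer-extended with Cy5-dUTP and blocked with 2% BSA. After washing, the array was read on an Axon 4000B scanner. The binding signal is per-feature fluorescence intensity in arbitrary units.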
In the case of “TCCTCCAGATGTTACAGTCTCCGAATTTCAGTGATGTCACCGGAGTCACCTAGTGCAG”, the binding signal was 11800 fluorescence intensity (a.u.).
Then “GGAGGAGTGGTCGCCGGGGATCATCGCGCGGCGTCACCGGCGGAGTCACCTAGTGCAG”, with 3570 fluorescence intensity (a.u.); and “TGTATTTTCTGACGTTGGTAGCACGGTAGCACCCGATATTCGGAGTCACCTAGTGCAG”, with 4250 fluorescence intensity (a.u.); and “GCCGCCGCCGCCGCCGCCGCCGCTGTGTGTACGACTACGACGGAGTCACCTAGTGCAG”, with 3250 fluorescence intensity (a.u.).
With “TAAATGTTCGTGTGGCATGCCACATCAGCACCACGTAGGACGGAGTCACCTAGTGCAG”, the binding signal was 21400 fluorescence intensity (a.u.).
Take “GATCAACCTTATTTCTGCAAGCAAATCAAAGAAACAAGCACGGAGTCACCTAGTGCAG”: the binding signal was 41700 fluorescence intensity (a.u.).
With “GGGCGGAGCTAGAATAAAATAAAGGAGGGTTCCACTCGTTCGGAGTCACCTAGTGCAG”, the binding signal is 23100 fluorescence intensity (a.u.).
Then “AGAGCAAGACAAGATGGTTAGTTCTCACACTTCAGATTGTCGGAGTCACCTAGTGCAG”, with 41400 fluorescence intensity (a.u.).
Then “CACGAGTGCCTCTCCGTCATGCTCCACGACAGCTGCAGCCCGGAGTCACCTAGTGCAG”, with 4760 fluorescence intensity (a.u.).
Then “GGTCGATGATGATGATGACGACGACGAGAGGAGGAGAGATCGGAGTCACCTAGTGCAG”, with 3820 fluorescence intensity (a.u.); and “CTTCCTTTGATAATATAATATATAGATAAATTCTCTAAGACGGAGTCACCTAGTGCAG”, with 3200 fluorescence intensity (a.u.).
In the case of “ATACAGTAAATATTTGCTAATGACGGATTAATTAGGCTTACGGAGTCACCTAGTGCAG”, the binding signal is 3790 fluorescence intensity (a.u.).
The value for “CGGAGACGGGAGGCGAGGCGAGCGGCGCCGCGGAACGGGACGGAGTCACCTAGTGCAG” was 18600 fluorescence intensity (a.u.); that for “TCACATCCGAGCTGAGCTCCTGACACAGTGACACTACTGGCGGAGTCACCTAGTGCAG” was 4310 fluorescence intensity (a.u.).
Then “TTTAGTGGCAGTCTTATAATAACGATTCAAAATAGTGGCACGGAGTCACCTAGTGCAG”, with 3190 fluorescence intensity (a.u.); and “TACTCTGCCAATCTAAATTAATGATGTATGATATGGTCTCCGGAGTCACCTAGTGCAG”, with 4340 fluorescence intensity (a.u.).
Then “CCATCCCATGGTGGGCCGGTTAGTTCTGTTCCTGGGCCATCGGAGTCACCTAGTGCAG”, with 64400 fluorescence intensity (a.u.); and “GTTGTTGTTCTTGGATGTGAATGTGAATAATGTGATGTTTCGGAGTCACCTAGTGCAG”, with 3350 fluorescence intensity (a.u.).
Turning to “CGTCGACCACCACCACGCTCTTGCCCCTGATGACGCCGTGCGGAGTCACCTAGTGCAG”, the binding signal is 6870 fluorescence intensity (a.u.).
Then “TGATGGCGGCTTTAGGTGACATGCAGCATTAAGTGGCATGCGGAGTCACCTAGTGCAG”, with 4460 fluorescence intensity (a.u.); and “GGAGGAGGAGGAGGAGGGAGATGGTGGCGAGCTGACTTGGCGGAGTCACCTAGTGCAG”, with 4090 fluorescence intensity (a.u.).
Then “ATCTTATGGAATCCTATGAAATTCATATGGAATGCCTAATCGGAGTCACCTAGTGCAG”, with 65000 fluorescence intensity (a.u.); and “GAGAGCTCCCTTTTCGTACCACCTCGCCGCGTCGGCTGCTCGGAGTCACCTAGTGCAG”, with 4870 fluorescence intensity (a.u.); and “TGCTGCCTTTATCATCACCAAGAGCCACTACCTTGCCTTACGGAGTCACCTAGTGCAG”, with 4370 fluorescence intensity (a.u.).
With “AAGAACGCCTTCGCGTGGGCCGCCGTCATCGGGATGTGGACGGAGTCACCTAGTGCAG”, the binding signal was 3220 fluorescence intensity (a.u.).
The value for “ATACGATACCATAGGTATGTCAGCATGATATATATGTACTCGGAGTCACCTAGTGCAG” was 3890 fluorescence intensity (a.u.).
“AAATAAATAGGGAATTTAACCTTGCCACGTCACCGATCCGCGGAGTCACCTAGTGCAG”: the binding signal is 48100 fluorescence intensity (a.u.).
The value for “CAGTTGACCGCCACGTAGAACCTGTTCCTCCAGCTCACCACGGAGTCACCTAGTGCAG” was 9340 fluorescence intensity (a.u.); that for “GGAGTATCCATGCCAGCTAAGCGAGTTGTACAAGGCAAGCCGGAGTCACCTAGTGCAG” was 5690 fluorescence intensity (a.u.); that for “TGTACCTGAAACTATTGTTATGTCCAGGTCAGGAGCAGTGCGGAGTCACCTAGTGCAG” was 3360 fluorescence intensity (a.u.).
The value for “TTCTTCCCTTCACATAGGAATTGGATGATGTGGAGACTTTCGGAGTCACCTAGTGCAG” was 7630 fluorescence intensity (a.u.); that for “TGTTGCTCGGCCAAACGTACACACAGTTCGTTATATATCGCGGAGTCACCTAGTGCAG” was 12100 fluorescence intensity (a.u.).
The value for “ATACCTGATCCTACTTGTCATACACATATTTATCTTATAGCGGAGTCACCTAGTGCAG” was 3620 fluorescence intensity (a.u.); that for “AGGCGGTTTTGGCTGATGTGGCGTCTACGTGGCTTGTTTGCGGAGTCACCTAGTGCAG” was 25300 fluorescence intensity (a.u.); that for “CATGTCGACATGTTCACAAGCGGTACCAAGAGTCAAGACACGGAGTCACCTAGTGCAG” was 45800 fluorescence intensity (a.u.).
Take “TTATATTTTAATTAAAACTATTATAATACACAATACGTCACGGAGTCACCTAGTGCAG”: the binding signal is 7060 fluorescence intensity (a.u.).
The value for “GATTCGTCTCGCGATTTCCATTCAAACTGTGCAATTAGTTCGGAGTCACCTAGTGCAG” was 28000 fluorescence intensity (a.u.); that for “GTCAAAACCGCCACGTAGACGCCACGTCATCGAAACCGCCCGGAGTCACCTAGTGCAG” was 40400 fluorescence intensity (a.u.).
Then “TCATTTCTAATGTAAATTATCTTTTGCGTAAGTAATTTCTCGGAGTCACCTAGTGCAG”, with 3230 fluorescence intensity (a.u.); and “CGTCCGCAGCACGCCACGGTAGCGCGACACCCGGCCTTCCCGGAGTCACCTAGTGCAG”, with 4600 fluorescence intensity (a.u.); and “TTTTGACCCGGTTTTAGCCTACGTGACGGCTAAGTCAGCGCGGAGTCACCTAGTGCAG”, with 4480 fluorescence intensity (a.u.).
Then “CCTGAAGTTCTAGATGTTGATTTTGTCATGATGATCTAATCGGAGTCACCTAGTGCAG”, with 4580 fluorescence intensity (a.u.).
